Bioassay records from PubChem BioAssay.
BRCA1 expr act – activators of BRCA1 expression; MCF7-BRCA1-FFLuc reporter, luminescence, 48 h; response scale: scaled: vehicle 0%, 10 µM genistein 100%; Potency, µM (top dose mostly 46.1 µM), most hits filed as activators; actives 1.1% (n = 380,000); note: nearly all actives have a fitted effect of over 80% in size
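MCF7-BRCA1-FFLuc cells, 2000/well in phenol-red-free MEM, attached 2 h then treated 48 h at 37 C. Luciferase luminescence read 15 min after reagent; normalized to genistein maximum activation (10microM) and DMSO, concentration-response fitted.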
Nrf2 inh – Nrf2 pathway inhibition; A549 ARE-Fluc reporter, luciferase luminescence, 18-24 h; actives 2.1% (n = 360,000); AID 504444; Potency, µM (doses to about 46 µM), usual class: inhibitors; note: nearly all actives have a fitted effect of over 60% in size
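Cells were seeded and rested 2 h, then exposed to compounds for 18-24 h. CellTiter-Fluor was read first as a viability measure. BugLite was added 15 min before the final luminescent read of ARE-luciferase activity in A549 cells.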
IL2 activator – IL-2 activation. IL-2 activation reporter assay, cell-based qHTS; stimulated with anti-CD3/CD4/CD28 beads; in transgenic mouse T cells. activation, % (series mostly up to about 46 µM). actives 0.065% (n = 360,000). AID 652025; in the data active = activation above about 50%; inconclusive = mostly about 30% to 49%
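Unstimulated transgenic mouse T cells preincubated 60 min with compound, then stimulated with anti-CD3/anti-CD4-coated beads plus anti-CD28 for 18 h at 37 degrees C. IL-2 response read as EGFP and DsRed fluorescence by plate cytometry.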
Nrf2 activator – activates Nrf2 signaling; Potency, µM (highest dose often 46.1 µM), hits mostly activators; AREc32 ARE-luciferase reporter (MCF7-derived line), luminescence, 24 h; AID 624171; actives 0.31% (n = 410,000); note: nearly all actives have a fitted effect of over 65% in size
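For detection, Steady-Glo was added and plates sat 30 min at RT; before that, AREc32_Fluc cells grown overnight in OPTI-MEM/5% FBS had been treated with 23 nL compound for 24 hr at 37 deg C.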
p53 reactivator – mutant p53 re-activation in reporter cells; H1299 p53-A138V BP100-luciferase reporter, luminescence, 24 h; Potency, µM (highest dose often 92.2 µM), most hits filed as activators; actives 0.063% (n = 320,000); note: nearly all actives have a fitted effect of over 45% in size
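p53-null H1299 cells stably carrying temperature-sensitive p53-A138V and a BP100-luciferase reporter were pinned with compounds (4-point, 1:5 series) and held 24 hrs at 37 deg C. Luminescence was read 10 min after detection reagent.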
A549 viability – A549 cytotoxicity, counter-screen for Nrf2 inhibitors | A549 ARE-Fluc cells, CellTiter-Fluor viability, 18-24 h | Potency, µM (series often up to 46 µM), hits mostly inhibitors | actives 0.16% (n = 390,000)
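A549 ARE-Fluc cells in 5% FBS OPTI-MEM, 5000 cells/well, rested 2 h then exposed to compounds in concentration-response for 18-24 h at 37 °C. Viability by CellTiter-Fluor fluorescence (Ex 405/Em 525) after 30 min; luciferase luminescence (BugLite, 15 min, RT) read afterwards.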
Of the large screens only hits and unclear results are named; the others gave an inactive call. Most compounds without a hit are left out; they make up all but 3.2% or so of the library. Unless noted, calls come from the whole dose curve; as a rule, active = well fitted curve in the direction sought with a large enough effect; inconclusive = small, poorly fitted or top-dose-only effect, or another doubt; inactive = no such curve, though single readings can be large; an effect the other way counts as inactive or inconclusive.

CCCCCC(=O)Nc1cccc(C2=NOC3(C2)C[C@@H](C(N)=O)N(C(=O)CC(c2ccccc2)c2ccccc2)C3)c1 (stereo partly specified)	Nrf2 inh 20.6µM, A549 viability inconclusive
CC(=O)Nc1ccc(S(=O)(=O)N2CCN(c3cc4c(cc3[N+](=O)[O-])n(C)c(=O)n4C)CC2)cc1	Nrf2 inh 16µM
Cc1ccc(S(=O)(=O)N2CCN(c3nc(-c4cccs4)nc4ncccc34)CC2)cc1	Nrf2 inh 12µM (no result: IL2 activator, Nrf2 activator, p53 reactivator)
COc1ccc(-c2csc(NCc3ccco3)n2)cc1C	BRCA1 expr act 6.3µM, Nrf2 inh inconclusive, p53 reactivator inconclusive
COCCNC(=S)N/N=C(\C)c1ccc(O)cc1	none
O=C(CCl)NCCCN(C(=O)C(Cl)Cl)c1ccc([N+](=O)[O-])cc1	Nrf2 inh inconclusive, Nrf2 activator 11µM, A549 viability inconclusive
CS(=O)(=O)/C=C/c1nc(Nc2cc(F)cc(F)c2)c2ncn(CC(F)F)c2n1	none (no result: BRCA1 expr act, IL2 activator, Nrf2 activator, p53 reactivator)
O=C(OCC(=O)N1CCOCC1)c1ccc2c(c1)OCCO2	p53 reactivator inconclusive
